This note sets out measurements from PubChem BioAssay AID2380 (Sanford-Burnham Center for Chemical Genomics, 2010).

Molecules are shown by their SMILES. Hit rate of the full screen: of about 330,000 compounds, about 960 (0.29%) were called active.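 How the source made its calls: active means compounds whose signal lies at least 3.5 SD above the mean of all wells on their plate; inactive means the rest.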 This excerpt belongs to a sample that is enriched for actives.

This assay in a line: inducers of MIN6 beta-cell proliferation, primary screen, ATP luminescence, uHTS (AID 2380).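 Further: 0% = DMSO-treated cells in low-serum medium and 100% = 10% serum control.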 Conditions: MIN6 cells proliferation, ATPlite luminescence, 48 h; at 10 µM; active compounds read high; 100% = growth in 10% serum; cells starved in 0.2% serum.
Consider `CCn1c(=O)cc(SCC(=O)NCc2ccc3c(c2)OCO3)c2ccccc21`, for which the proliferation is 0.19% (inactive).
Turning to `O=C(CN1CCN(c2ccc(Cl)cc2)CC1)c1ccccc1`, the proliferation is -0.29% (inactive).
Then `CCC1(CC)NC(=O)N(CC(=O)OCC(=O)Nc2ccc(C(F)(F)F)cc2)C1=O`, with -0.99% (inactive); and `COc1ccc2c(c1)C(=C(C#N)C#N)C(=O)N2CCc1ccccc1`, with -3.84% (inactive).
Next, `CC(=O)c1cccc(NC(=O)COc2ccc(S(=O)(=O)N3CCOCC3)cc2)c1`: 10.6% (active).
Turning to `CC(=O)Nc1ccc(/C(C)=N/NC(=O)CN(c2ccccc2Br)S(C)(=O)=O)cc1`, the proliferation is 0% (inactive).
Next, `CCCCNC(=O)OCCSCCS(=O)(=O)c1ccc(Cl)cc1`: -0.91% (inactive); `Cc1cc(NC(=O)CSc2nc3ccccc3n2CC(C)C)no1`: 7.98% (active).
Next, `NC(=O)C1CCN(C2OC(=O)c3ccccc32)CC1` (stereo not drawn): -1.61% (inactive); `COc1ccc(S(=O)(=O)N2CCC(C(=O)NCc3ccco3)CC2)cc1C`: -0.27% (inactive); `CCn1c(=O)c([N+](=O)[O-])c(NCc2ccc3c(c2)OCO3)c2ccccc21`: 8.6% (active).
For the compound `O=C(Nn1c(-c2ccc(Cl)cc2)nc2ccccc2c1=O)c1cccnc1Cl`, the proliferation was -0.79% (inactive).
Consider `COC(=O)c1ccc(C(NC(=O)OCc2ccccc2)/C(C)=C/[C@@H](C)C(=O)NCc2ccc(OC)c(OC)c2)cc1` (stereo partly drawn), for which the proliferation was -1.99% (inactive).
Next, `CCc1ccc(S(=O)(=O)NCC(O)COc2ccc(OC)cc2)cc1` (stereo not drawn): 1.69% (inactive); `C/C(=N\NC(=O)c1ccccc1C)c1ccc(N2CCOCC2)cc1`: 5.16% (active); `CO/N=C/CC(=O)c1ccc(OC)cc1`: -1.22% (inactive).
As to `CCCCC(=O)NCc1ccc(F)cc1`, the proliferation is 0% (inactive).
On to `COc1ccc(CCn2c(=N)c(C(=O)NCC3CCCO3)cc3c(=O)n4cccc(C)c4nc32)cc1OC` (stereo not drawn), for which the proliferation was -3.69% (inactive).
Next, `Cc1ccccc1NC(=S)NNC(=O)c1cccc(Br)c1`: 13.8% (active); `CC(N)C12CC3CC(CC(O)(C3)C1)C2` (stereo not drawn): -0.37% (inactive).
Then `COc1ccc2cc(-c3[nH]ncc3CNCCn3nc(C)cc3C)ccc2c1`, with -1.3% (inactive); and `CCCCn1c(N)c(N(CC)C(=O)c2ccc(N(C)S(=O)(=O)c3ccc(C)cc3)cc2)c(=O)[nH]c1=O`, with -0.39% (inactive); and `CSc1cccc(NC(=O)CN2C(=O)COc3ccc(S(=O)(=O)N4CCOCC4)cc32)c1`, with -3.64% (inactive).
Take `C/C(=N/Nc1ccc(Cl)cc1)c1cnnc(-c2ccccc2)n1`: the proliferation was -3.11% (inactive).
Then `CN(Cc1ccc2nsnc2c1)Cc1nc(Cc2cccc(F)c2)no1`, with -1.6% (inactive); and `O=[N+]([O-])c1ccc2c(c1)C(O)n1nc(-c3ccccc3)nc1S2` (stereo not drawn), with -0.32% (inactive); and `CCCNC(=O)CCn1nc(-c2ccccc2)c2ccccc2c1=O`, with 9.9% (active).
Take `CN1CCN(c2ccc(CNS(=O)(=O)c3cccc(F)c3)cc2)CC1`: the proliferation is -0.97% (inactive).
Take `CN(C(=O)CSc1nnc(-c2n[nH]c3ccccc23)o1)c1ccccc1`: the proliferation is 0.29% (inactive).
Then `O=C(c1ccc(F)cc1)c1cn(Cc2ccc(F)cc2)c2cc3c(cc2c1=O)OCCO3`, with -0.71% (inactive); and `S=C(Nc1cccc(Cl)c1)Nc1ccc2cn[nH]c2c1`, with 0% (active).
With `O=C(C1CCN(C2CCN(Cc3cccc4c3OCO4)CC2)CC1)N1CCOCC1`, the proliferation is 1.29% (inactive).
Then `COc1ccc(CNC(=O)C(C)n2nc(C)c3c(C)n(-c4ccccc4)nc3c2=O)c(OC)c1` (stereo not drawn), with 0.39% (inactive).
Take `COC(=O)c1cc(C(=O)NC(C)C2CC3CCC2C3)cc([N+](=O)[O-])c1` (stereo not drawn): the proliferation was 0% (inactive).
Then `CC[C@@H]1Cc2cc(O)ccc2C2=C1c1ccc(O)cc1C[C@H]2CC`, with -8.09% (inactive); and `CCOC(=O)C1=C(C)OC(N)=C(C#N)C1c1cncc(-c2ccc(F)cc2)c1` (stereo not drawn), with -3.32% (inactive).
As for `CCCOc1ccc(NC(=O)CC2C(=O)N(C)C(=S)N2Cc2ccc3c(c2)OCO3)cc1` (stereo not drawn), the proliferation was 0% (inactive).
In the case of `COC(=O)C(C(=O)Nc1cccc(C)n1)C1CCCCCC1` (stereo not drawn), the proliferation is 0% (inactive).
Then `CC1(C)C2CC=C(/C=N/NC(=O)C3CC3)C1C2` (stereo not drawn), with 7.56% (active); and `O=S(=O)(NCCc1ccc(F)cc1)c1cccc2cccnc12`, with 3.17% (inactive); and `Cc1ccc(OCC(=O)NNC(=S)NCc2ccccc2)cc1`, with 1.61% (inactive).
Then `C/C(Cl)=C\Cn1c(Nc2cccc(C)c2)nc2c1c(=O)n(C)c(=O)n2C`, with -1.44% (inactive); and `CCCN1C(=O)C(Cc2nc3ccccc3c(=O)n2-c2ccccc2)c2cc(C)ccc21` (stereo not drawn), with -2.19% (inactive).
For `CCOc1ccc(NC(=O)Nc2cc(C)ccc2OC)cc1`, the proliferation is -2.89% (inactive).
With `O=C(O)c1cccc(S(=O)(=O)N2CC=C(c3ccccc3)CC2)c1`, the proliferation was 0.12% (inactive).
Then `O=C(NCCCN1CCCCC1)C1CCCN(c2ncnc3c2nc2n3CCCCC2)C1` (stereo not drawn), with -1.13% (inactive).
For `Cn1cc(CN2CCC(C(O)CCc3ccccc3)CC2)c(-c2ccccc2F)n1` (stereo not drawn), the proliferation is 11.8% (active).
Next, `Cc1csc(NC(=S)Nc2cccc(Cl)c2)n1`: -2.77% (inactive); `CSc1nsc(NC(=O)Nc2ccccc2)n1`: -5.02% (inactive).
Regarding `CC1CN(C(=O)CCC(=O)NCc2cccnc2)c2ccccc2O1` (stereo not drawn), the proliferation is -2.56% (inactive).
Then `COc1ccc(CCC(=O)c2ccc(OC)cc2)cc1`, with 5.33% (active); and `Cc1ccc(C(=O)NC(=S)Nc2ccc(N3CCOCC3)cc2)cc1`, with -3.24% (inactive); and `COC(C(=O)NCc1ccccc1C)c1ccccc1` (stereo not drawn), with -1.34% (inactive).
`Cn1c(=O)c2c(ncn2CC(COCc2ccccc2Cl)OCc2ccccc2Cl)n(C)c1=O` (stereo not drawn): the proliferation was -1.81% (inactive).
Next, `CCCCOC(=O)Nc1sc2nc(C)cc(C)c2c1-n1cccc1`: 0.21% (inactive); `O=C(NNC(=S)NCc1ccccc1)c1ccc(OC(F)F)cc1`: 0% (active); `O=C(OCCN1CCOCC1)C1(c2ccccc2)CCCCC1`: 5.6% (inactive).
Then `FC(F)(F)c1cccc(NC(=S)Nc2cccc(Cl)c2)c1`, with -6.83% (inactive).
